CPE inhibition data for 92 compounds are collected here from PubChem BioAssay AID2391 (Southern Research Specialized Biocontainment Screening …, 2010).

SMILES strings stand for the structures. Among all 310,000 compounds or so, about 410 (0.13%) were called active. Another 2% or so got no clear call; they are omitted. The list is a sample of the results. Entries with a potency or affinity are not part of this list. Unmarked numbers belong to inactive results. How the calls were made is not given here.

The assay in a line: RSV antiviral activity via CPE protection, HEp-2 cells, primary 10 µM value included (AID 2391). Conditions: RSV-induced CPE inhibition, at 10 µM, hits give high values.
Regarding `COc1ccc(-c2ccc3c(N)c(C(=O)c4ccc(OC)c(OC)c4)sc3n2)cc1`, the CPE inhibition is 1.75%. As to `COc1ccc(NC(=O)c2sc3nc(-c4cccnc4)ccc3c2N)cc1OC`, the CPE inhibition was 1.58%. The figure for `O=C(Nc1nc(-c2ccccc2)cs1)c1cccc([N+](=O)[O-])c1C(=O)O` is 0.63%; for `CCCC(=O)Oc1ccc(C2NC(=O)c3ccccc3O2)cc1OC` (configuration not stated) it is -0.32%. Turning to `CCNS(=O)(=O)c1ccc(CCC(=O)NCc2ccccn2)cc1`, the CPE inhibition is -0.26%.

For `CS(=O)(=O)N1N=C(c2ccco2)CC1c1ccc(Br)cc1` (configuration not stated), the CPE inhibition is -1.1%. Turning to `CCOc1c(Cl)cc(CNCc2ccccn2)cc1OC`, the CPE inhibition was 0.14%. The same measure for `C/C(N)=C(/C#N)C(=O)COC(=O)CNS(=O)(=O)c1c(F)cccc1F`: 1.63%; for `C/C(N)=C(/C#N)C(=O)COC(=O)CNS(=O)(=O)c1ccc(C)cc1`: 0.79%; for `CCOC(=O)c1sc(=NC(=O)c2ccc(OC(C)C)cc2)n(C)c1C`: -0.02%. The figure for `Cc1cc[n+](C(C)C(=O)c2ccc(Cl)cc2)cc1` (configuration not stated) is 0.43%.

On to `COC(=O)C1=C(N)Oc2cc(C)n(Cc3ccccc3)c(=O)c2C1c1ccccc1` (configuration not stated), for which the CPE inhibition was 3.61%.

In the case of `O=C(Nc1ccccc1N1CCN(C(=O)c2ccc(Cl)cc2)CC1)c1ccc(Br)cc1`, the CPE inhibition is 10.3%. Regarding `CC(C)(C)NC(=O)COC(=O)c1ccccc1Nc1ccc(SC(F)F)cc1`, the CPE inhibition is 20.3%. In the case of `CN(C)C(=O)COC(=O)c1ccccc1OCC(=O)Nc1ccc(SC(F)F)cc1`, the CPE inhibition was 0.56%. The same measure for `Clc1cc2nc[nH]c2cc1Cl`: 2.89%. The same measure for `c1ccc2[nH]cnc2c1`: 3.25%. The same measure for `OCc1cn(-c2ccc(Cl)cc2)nn1`: 0.61%.

Take `COc1cc(NC(=O)C2CC(=O)N(CCc3ccc(F)cc3)C2)cc(OC)c1OC` (configuration not stated): the CPE inhibition is 1.32%. For the compound `CCn1c2ccc(F)cc2c2nnc(NN)nc21`, the CPE inhibition was 8.49%. The figure for `CCCn1c2ccc(F)cc2c2nnc(NN)nc21` is 2.66%. The same measure for `Cc1nn(-c2ccccc2)cc1/C=N/NS(=O)(=O)c1ccccc1`: 0.36%; for `O=S(=O)(c1cccc(-c2csc(-c3cccnc3)n2)c1)N1CCOCC1`: 18.8%; for `Cc1nc(-c2cccc(S(=O)(=O)N3CCOCC3)c2)cs1`: 2.05%. The figure for `CC(C)(C)c1ccc(C(=O)c2c[nH]c(C(=O)NCCCn3ccnc3)c2)cc1` is 15.1%; for `CC(C)[C@H](NC(=O)N1CCn2c1nc1ccccc12)C(=O)NCc1ccc(F)cc1` it is 7.05%. As for `CC(C)[C@H](NC(=O)N1CCn2c1nc1ccccc12)C(=O)NCc1ccco1`, the CPE inhibition is 5.22%. The figure for `COc1cc(C(=O)NNC(=O)COc2ccccc2Cl)ccc1OCC(=O)N1CCOCC1` is 0.6%; for `O=C(Nc1cccc(NC(=O)c2ccccc2Cl)c1)c1ccco1` it is 2.07%; for `c1ccc(N2CCN(c3ncnc4scc(-c5cccs5)c34)CC2)cc1` it is 12.1%. In the case of `COc1ccccc1C(=O)NCCCNc1ccc([N+](=O)[O-])cc1`, the CPE inhibition is 0.97%.

On to `CCn1c(=O)c2cc(C(=O)N(C)c3ccc(OC)cc3OC)sc2c2ccccc21`, for which the CPE inhibition is 13.1%. For `CCn1c(=O)c2cc(C(=O)N(C)c3ccccc3F)sc2c2ccccc21`, the CPE inhibition is 17.4%. In the case of `Cc1ccc(-c2nn(-c3ccccc3)cc2CN(Cc2ccccc2)C(=O)c2ccco2)o1`, the CPE inhibition was 22.2%. The same measure for `CCCCC(NC(=O)Cc1c(C)c2cc3c(C)c(C)oc3c(C)c2oc1=O)C(=O)O` (configuration not stated): 1.13%; for `Cc1c(CC(=O)N[C@@H](C)C(=O)O)c(=O)oc2c(C)c3occ(-c4ccccc4)c3cc12`: 6.88%. The same measure for `COc1ccc(Cl)cc1N(C(C)C(=O)O)S(C)(=O)=O` (configuration not stated): 1.24%; for `CC(C)COc1ccc(C(=O)NNC(=O)c2ccc(=O)[nH]c2)cc1`: 0.85%; for `CCCCn1c(N)c(N(CCOC)C(=O)c2cc(CC)c(C)s2)c(=O)[nH]c1=O`: 0.21%. Regarding `COc1ccccc1N(Cc1ccccc1)S(=O)(=O)c1cccc(C(=O)Nc2ccccn2)c1`, the CPE inhibition was 40.2%. `COc1ccccc1N(Cc1ccccc1)S(=O)(=O)c1cccc(C(=O)Nc2ccc(C)cn2)c1`: the CPE inhibition is 40.7%. The same measure for `Cc1ccc(N(CCC#N)C(=O)COC(=O)C2CCN(S(=O)(=O)c3ccc(C)c(C)c3)CC2)cc1`: 3.94%; for `COCCN(C(=O)CSc1nnc(-c2ccc(Cl)cc2)o1)c1c(N)n(CC(C)C)c(=O)[nH]c1=O`: 2.35%; for `CCN(CC)c1ccc(-c2nnc(SCC(=O)N(CCOC)c3c(N)n(CC(C)C)c(=O)[nH]c3=O)o2)cc1`: 8.83%. The figure for `CCc1cc(=O)oc2cc(OC(C)=O)cc(OC(C)=O)c12` is 5.44%. Turning to `COc1cc(OC)c2c(C)cc(=O)oc2c1`, the CPE inhibition is 0.35%.

Regarding `CCOc1ccccc1N(CC(=O)N1CCC(C(N)=O)CC1)S(=O)(=O)c1ccc(SC)cc1`, the CPE inhibition is 1.65%. The same measure for `Cc1ccc(Cl)cc1NC(=O)CSc1sc2c(O)cc(=O)[nH]c2c1C#N`: -0.05%; for `Cc1ccc(C)c(OCC(=O)NCC(c2ccco2)N2CCCCC2)c1` (configuration not stated): -1.03%. Consider `OCCOCCn1c(C(CO)Nc2nc(-c3ccc(Cl)cc3)cs2)nc2ccccc21` (configuration not stated), for which the CPE inhibition was 9.48%. In the case of `c1ccc(Nc2nc(-c3ccncc3)nc3ccccc23)cc1`, the CPE inhibition was 4.52%. As for `Fc1ccc(Nc2nc(-c3ccncc3)nc3ccccc23)cc1`, the CPE inhibition was 4.4%.

For the compound `COc1ccc(C(=O)NCCn2cc(SCC(=O)NCC3CCCO3)c3ccccc32)cc1` (configuration not stated), the CPE inhibition was 0.51%. The same measure for `Cc1ccc(NC(=O)C2CCN(S(=O)(=O)c3ccc(F)cc3)CC2)cc1`: -1.19%; for `Cc1ccc(S(=O)(=O)N2CCC(C(=O)Nc3ccc(S(=O)(=O)N4CCCC4)cc3)CC2)cc1`: 0.34%; for `CC(NC(=O)c1ccccc1NC(=O)c1ccccc1)C(=O)N1CCOCC1` (configuration not stated): 3.72%. The same measure for `CN1CCc2[nH]c3ccc(C(=O)NN)cc3c2C1`: -1.2%; for `Cc1ccc2[nH]c3c(c2c1)CN(C)CC3`: -0.58%; for `CC(C)CNC(=O)c1cccc(NC(=O)Cc2ccc(Br)cc2)c1`: 15.3%. Take `CC(=O)/C(C#N)=C1\NC(=O)C(Cc2ccc(F)cc2)S1` (configuration not stated): the CPE inhibition was 12.6%. The figure for `CC(=O)/C(C#N)=C1\NC(=O)C(Cc2ccc(C)c(Cl)c2)S1` (configuration not stated) is 15%; for `CC(=O)/C(C#N)=C1\NC(=O)C(Cc2cc(Cl)ccc2Cl)S1` (configuration not stated) it is 14%; for `CCc1ccc(CC2S/C(=C(\C#N)C(C)=O)NC2=O)cc1` (configuration not stated) it is 6.6%. The figure for `CC1CCCN(c2nc3c(c(=O)n(C)c(=O)n3C)n2CCSc2nc3ccccc3o2)C1` (configuration not stated) is 1.2%; for `COc1ccccc1NC(=O)C(=O)NCC1COc2ccccc2O1` (configuration not stated) it is 5.12%. The same measure for `NS(=O)(=O)c1ccc(CCNC(=O)CSc2nc3ccccc3c(=O)n2CCC(=O)N2CCCCC2)cc1`: 0.56%; for `c1csc(-c2nc3ccccc3[nH]2)c1`: 4.14%.

Turning to `Cc1cc(=O)[nH]c(-c2ccccc2O)n1`, the CPE inhibition is 0.17%. For `c1ccc(-c2nc(-c3cccs3)[nH]c2-c2ccccc2)cc1`, the CPE inhibition was 1.1%. The same measure for `Cn1c(=O)c2[nH]c(-c3ccccc3O)nc2n(C)c1=O`: 9.42%; for `O=S(=O)(NC(=NCc1ccccc1)c1ccccc1F)c1ccccc1`: 0.88%; for `COc1ccc(CNC(=O)CN(Cc2ccc(F)cc2)C(=O)CCC(=O)Nc2nccs2)cc1`: 0.79%.

For `CC(OC(=O)c1cccc([N+](=O)[O-])c1)C(=O)NCc1ccc2c(c1)OCO2` (configuration not stated), the CPE inhibition is 2.66%. As for `COCc1cc(C)nc(NC2CC(C)(C)NC(C)(C)C2)c1C#N`, the CPE inhibition is -1.99%. For `CCCn1c2ccccc2c2nnc(SCC(=O)Nc3cc(C)on3)nc21`, the CPE inhibition is 1.54%.

As to `C=CCn1c2ccccc2c2nnc(SCc3ccc4nonc4c3)nc21`, the CPE inhibition was 3.57%. The same measure for `Cn1c2ccccc2c2nnc(SCc3ccc4nonc4c3)nc21`: -0.67%; for `CCn1c2ccccc2c2nnc(SCC(=O)Nc3c(C)n(C)n(-c4ccccc4)c3=O)nc21`: 17.8%; for `Nc1nnc(COc2cccc(C(F)(F)F)c2)s1`: 1.04%. For the compound `COC(=O)c1ccc(C(=O)OC)c(NC(=O)C2CC2)c1`, the CPE inhibition is 1.03%.

Consider `COc1ccc2cc(CN(CCCN3CCOCC3)Cc3nnnn3C3CCCC3)c(=O)[nH]c2c1`, for which the CPE inhibition was -0.3%. As to `CCOc1ccccc1N(CC)C(=O)c1ccc2c(=O)n3c(nc2c1)CCCCC3`, the CPE inhibition is 4.24%. The same measure for `Cc1c(Cl)ccc2c1NC(=O)C21NC(CCC(N)=O)[C@H]2C(=O)N(c3ccc(Cl)cc3)C(=O)[C@H]21` (some centres not stated): 2.04%.

On to `C[N+](C)(C)CC/C=C1/c2ccccc2CSc2ccccc21`, for which the CPE inhibition is -0.47%. The same measure for `Cc1ccc(/C(=N\O)c2oc3c(C)c4oc(=O)cc(C)c4cc3c2C)cc1`: -1.6%.

On to `C/C(=N\O)c1oc2ccc3c(C)cc(=O)oc3c2c1C`, for which the CPE inhibition was 21.3%. With `CCC(Cc1ccccc1)NC(=O)C1CC1` (configuration not stated), the CPE inhibition was -0.41%.

Take `O=[N+]([O-])c1ccc(CN2CCN(c3ccc([N+](=O)[O-])cc3)CC2)cc1`: the CPE inhibition is 8.04%. The figure for `COc1ccc(CNC(=S)NCc2ccc(OC(C)C)cc2)cc1` is 3.45%; for `CC(C)c1ccc(Nc2ncccc2C(=O)O)cc1` it is 10.4%; for `COc1ccc(Nc2ncccc2C(=O)O)cc1` it is -0.34%. The figure for `CCOC(=O)c1c(C)nc2c(c1C)/C(=N/O)CC(C)(C)C2` is 5.56%.
